# According to PMC12431657, “Discovery and mechanistic insights of dibenzoylmethane as a broad spectrum inhibitor of coronavirus” (PLOS Pathogens, 2025):
# Structures can show the parent of a compound that is named as a salt. Where two headings read alike, the source gives them in different places. In all, about 3,300 compounds went through this assay and about 60 (2%) showed an effect of 50% or more. The sample as a whole holds a higher share of strong results than the screen did. Bridge positions count the residues as written; N and C are the ends. Square brackets hold non-standard residues; d marks the D form. Peptide text beside a SMILES is read from it. * marks the point of attachment. Ileψ(thiazoline)Cys = CC[C@H](C)[C@H](N)C1=N[C@H](C(=O)*)CS1; NMePhe(4-NMe2) = CN[C@@H](Cc1ccc(N(C)C)cc1)C(=O)O; Pip(4-oxo) = O=C1CCN[C@H](C(=O)O)C1; Picolinoyl(3-OH) = O=C(c1ncccc1O)*; Phg = N[C@H](C(=O)O)c1ccccc1; dOrn = NCCC[C@@H](N)C(=O)O; dAbu = CC[C@@H](N)C(=O)O
# System: HCoV-OC43
# Set-up: species or system RD; HTS, protection from HCoV-OC43 induced cell death, luminescent cell viability (CellCounting-Lite 2.0), inhibition rate
# Details: 24 h post infection, 1 h compound pre-incubation, 10 µM, inhibitor
Structure (SMILES),"OC43 Inhibition rate (OC43 Inhibition rate, 24 h) [%]",OC43 Inhibition rate [%]
C[C@H](CCC(=O)NCC(=O)O)[C@H]1CC[C@H]2[C@@H]3CC[C@@H]4C[C@H](O)CC[C@]4(C)[C@H]3C[C@H](O)[C@]12C [Glycodeoxycholic acid (monohydrate)],-0.8,–
CCCCCCCC/C=C\CCCCCCCCCCCCCC(=O)O [Nervonic acid],–,-2.1
CC(=O)N[C@H](C(=O)O)C(C)C [Acetylvaline],–,-0.2
COc1ccc2c(c1OC)CN(C)c1c-2ccc2cc3c(cc12)OCO3 [Dihydrochelerythrine],–,1.4
"O=c1cc(-c2ccccc2)oc2c(O)c(O)ccc12 [7,8-Dihydroxyflavone]",–,0.2
O=c1cc(-c2ccccc2)oc2ccccc12 [Flavone],–,0.3
O=c1cc(-c2ccccc2)oc2c1ccc1ccccc12 [Alpha-Naphthoflavone],–,65.1
CC(C)=CCC[C@](C)(O[C@@H]1O[C@H](CO)[C@@H](O)[C@H](O)[C@H]1O)[C@H]1CC[C@]2(C)[C@@H]1[C@H](O)C[C@@H]1[C@@]3(C)CC[C@H](O)C(C)(C)[C@@H]3[C@@H](O[C@@H]3O[C@H](CO)[C@@H](O)[C@H](O)[C@H]3O[C@@H]3OC[C@@H](O)[C@H](O)[C@H]3O)C[C@]12C [Notoginsenoside R1],–,0.5
N[C@@H](Cc1c[nH]cn1)C(=O)O [L-Histidine (hydrochloride hydrate)],2.4,–
CC[C@H]1NC(=O)[C@@H](NC(=O)c2ncccc2O)[C@@H](C)OC(=O)[C@H](c2ccccc2)NC(=O)[C@@H]2CC(=O)CCN2C(=O)[C@H](Cc2ccc(N(C)C)cc2)N(C)C(=O)[C@@H]2CCCN2C1=O [Pristinamycin IA] ({Picolinoyl(3-OH)}-T[dAbu]P[NMePhe(4-NMe2)][Pip(4-oxo)][Phg]; ester 1-C),–,1.7
NCCCCNCCCN [Spermidine],-0.8,–
COc1cc(O)cc2oc(-c3ccc(O)c(O)c3)c(O)c(=O)c12 [Azaleatin],–,7.4
COc1cc2c(cc1OC)-c1cc3ccc4c(c3c(=O)n1CC2)OCO4 [8-Oxoepiberberine],–,10.1
COc1ccc2cc3n(c(=O)c2c1OC)CCc1cc2c(cc1-3)OCO2 [Oxyberberine],–,58.7
O=c1c2c3c(ccc2cc2n1CCc1cc4c(cc1-2)OCO4)OCO3 [8-Oxocoptisine],–,-0.2
OC[C@H]1O[C@@H](Oc2cc(/C=C/c3cc(O)cc(O)c3)ccc2O)[C@H](O)[C@@H](O)[C@@H]1O [Piceatannol 3'-O-glucoside],–,2
CC(C)=CCC12Oc3cc(O)ccc3C1(O)Oc1cc(O)c([C@H]3C=C(C)C[C@@H](c4ccc(O)cc4O)[C@@H]3C(=O)c3ccc(O)cc3O)c(O)c1C2=O (stereo partly shown) [Sanggenon D],–,42.1
CN[C@@H](C)[C@H]1[C@H](O)C[C@@]2(C)[C@@H]3CC[C@H]4C(C)(C)[C@@H](NC)CC[C@@]45C[C@@]35CC[C@]12C [Cyclovirobuxine D],–,109.3
CC(C)(O)[C@H]1CC[C@@](C)([C@H]2[C@@H](O)C[C@@]3(C)[C@@H]4C[C@H](O)[C@H]5C(C)(C)[C@@H](O)CC[C@@]56C[C@@]46CC[C@]23C)O1 [Cyclogalegenin],–,8.4
CC(C)(O)[C@@H]1CC[C@](C)([C@H]2[C@@H](O)C[C@@]3(C)[C@@H]4C[C@H](O)[C@H]5C(C)(C)[C@@H](O)CC[C@@]56C[C@@]46CC[C@]23C)O1 [Cycloastragenol],–,0.7
NCC(O)c1ccccc1 (stereo not shown) [2-Amino-1-phenylethanol],–,0
O=C(O)c1ccc(O)cc1 [4-Hydroxybenzoic acid],–,0.1

Structure (SMILES),"OC43 Inhibition rate (OC43 Inhibition rate, 24 h) [%]",OC43 Inhibition rate [%]
"C[C@@H](O)CO [(R)-(-)-1,2-Propanediol]",–,-0.2
COc1cc(CNC(=O)CCCC/C=C/C(C)C)ccc1O[C@@H]1O[C@H](CO)[C@@H](O)[C@H](O)[C@H]1O [Capsaicin β-D-glucopyranoside],–,0.3
CC1=CC(=O)[C@@H]2C[C@H]1C2(C)C [Verbenone],–,-0.2
C=C1[C@@H](O)[C@]2(O)OC[C@]34[C@H]2[C@@]2(C)[C@H](O)C(=O)C=C(C)[C@@H]2C[C@H]3OC(=O)[C@H](O)[C@@]14O [Eurycomanone],–,54.5
O=C(O)c1ccncc1 [Isonicotinic acid],–,-0.2
O=C(O)C(CO)c1ccccc1 (stereo not shown) [Tropic acid],–,0.5
CCC(C)(C)C(=O)O[C@H]1C[C@@H](C)C=C2C=C[C@H](C)[C@H](CC[C@@H](O)C[C@@H](O)CC(=O)O)[C@H]21 [Simvastatin acid (ammonium)],–,5
CCCCCCCCCC(=O)N[C@@H](Cc1c[nH]c2ccccc12)C(=O)N[C@H](CC(N)=O)C(=O)N[C@@H](CC(=O)O)C(=O)N[C@@H]1C(=O)NCC(=O)N[C@@H](CCCN)C(=O)N[C@@H](CC(=O)O)C(=O)N[C@H](C)C(=O)N[C@@H](CC(=O)O)C(=O)NCC(=O)N[C@H](CO)C(=O)N[C@@H]([C@H](C)CC(=O)O)C(=O)N[C@@H](CC(=O)c2ccccc2N)C(=O)O[C@@H]1C [Daptomycin],–,62.7
CC[C@H](C)[C@H](N)C1=N[C@H](C(=O)N[C@@H](CC(C)C)C(=O)N[C@H](CCC(=O)O)C(=O)N[C@H](C(=O)N[C@H]2CCCCNC(=O)[C@H](CC(N)=O)NC(=O)[C@@H](CC(=O)O)NC(=O)[C@H](Cc3cnc[nH]3)NC(=O)[C@@H](Cc3ccccc3)NC(=O)[C@H]([C@@H](C)CC)NC(=O)[C@@H](CCCN)NC2=O)[C@@H](C)CC)CS1 [Bacitracin] ({Ileψ(thiazoline)Cys}-L[dE]IK[dOrn]I[dF]H[dD]N; lactam 4-C),–,-0.3
CC(C)[C@@H]1NC(=O)CNC(=O)[C@H](C)NC(=O)[C@H](Cc2c[nH]c3ccccc23)NC(=O)[C@H](C)NC1=O [Segetalin B] (cyclo(AGVAW)),–,-0.5
CN1C[C@@H]2C[C@H](C1)c1cccc(=O)n1C2 [N-Methylcytisine],–,-2.8
C=C1CCOC1=O [Tulipalin A],–,28.2
Oc1ccc2ccc3cccc4ccc1c2c34 [1-Hydroxypyrene],–,16.8
CC1(C)[C@@H](O)CC[C@]2(C)[C@H]3CC=C4[C@@H]5C[C@@]6(C)C[C@H](OC6=O)[C@]5(C)CC[C@@]4(C)[C@]3(C)CC[C@@H]12 [Wilforlide A],–,0.1
O=C(N[C@@H](Cc1ccccc1)C(=O)N[C@H](CO)Cc1ccccc1)c1ccccc1 [Aurantiamide],–,1
COc1c(CC=C(C)C)c(O)cc2oc(=O)c(-c3ccc(O)cc3O)cc12 [Glycycoumarin],–,0.9
CC(C)=CCc1cc2c(cc1O)oc(=O)c1c3ccc(O)cc3oc21 [Psoralidin],–,0
COc1c(CC=C(C)C)c(O)cc2oc(=O)c3c4ccc(O)cc4oc3c12 [Neoglycyrol],–,113.3
Cc1c(C)c2c(c(C)c1O)CC[C@@](C)(CCCC(C)CCCC(C)CCCC(C)C)O2 (stereo in doubt) [rel-α-Vitamin E],–,5.5
CC1(C)CC[C@]2(C(=O)O[C@@H]3O[C@H](CO)[C@@H](O)[C@H](O)[C@H]3O)CC[C@]3(C)C(=CC[C@@H]4[C@@]5(C)CC[C@H](O[C@@H]6O[C@H](C(=O)O)[C@@H](O[C@@H]7O[C@@H](CO)[C@H](O)[C@H]7O)[C@H](O)[C@H]6O)C(C)(C)[C@@H]5CC[C@]43C)[C@@H]2C1 [Araloside A],–,1.5
"COc1cc2oc(-c3ccccc3)cc(=O)c2c(OC)c1OC [5,6,7-Trimethoxyflavone]",–,0.1
COC(=O)CC/C(C)=C/Cc1c(O)c2c(c(C)c1OC)COC2=O [Methyl mycophenolate],–,61.8

Structure (SMILES),"OC43 Inhibition rate (OC43 Inhibition rate, 24 h) [%]",OC43 Inhibition rate [%]
COc1c(C)c2c(c(O)c1C/C=C(\C)CCC(=O)O)C(=O)OC2 [Mycophenolic acid],–,36.2
COc1cc(-c2c3c(c(O)c4cc5c(cc24)OCO5)COC3=O)cc(OC)c1OC [Tetradehydropodophyllotoxin],–,1
O=C(O)c1cn[nH]c1 [4-Carboxypyrazole],–,0.1
C=C(C(=O)O)[C@@H]1CC[C@@H](C)[C@@H]2CCC(C)=C[C@@H]21 [Artemisic acid],–,4.6
Cc1ncc(C[n+]2csc(CCO)c2C)c(N)n1 [Thiamine monochloride],2.4,–
C[S@@+]([O-])CCCCN=C=S [(R)-sulforaphane],–,71.2
CC1=CCCC(C)(C)[C@H]1/C=C/C(C)=C/C=C/C(C)=C/C=C/C=C(C)/C=C/C=C(C)/C=C/C1=C(C)CCCC1(C)C [α-Carotene],–,19.1
O=c1ccc2nccc3c4ccccc4n1c23 [Canthin-6-one],–,-0.9
"O=C(/C=C/c1ccc(O)c(O)c1)O[C@H]1[C@H](O)C[C@](O)(C(=O)O)C[C@H]1OC(=O)/C=C/c1ccc(O)c(O)c1 [3,4-Dicaffeoylquinic acid]",–,6.5
C[N+](C)(C)[O-] [Trimethylamine N-oxide (dihydrate)],-1.8,–
CC(C)C[C@H](NC(=O)[C@@H](O)[C@H](N)Cc1ccccc1)C(=O)O [Bestatin],1.8,–
COc1cc2c(cc1CC=C(C)C)C(=O)C[C@@H](c1ccc(O)cc1)O2 [Bavachinin],–,20.3
CC(C)=CCc1cc2c(cc1O)O[C@H](c1ccc(O)cc1)CC2=O [Bavachin],–,66.9
COc1cc(O)c(CC=C(C)C)c2c1C(=O)CC(c1ccc(O)cc1)O2 (stereo not shown) [Isoxanthohumol],–,30.2
CC(C)=CCc1c(O)cc2c(c1O)C(=O)C[C@@H](c1ccc(O)cc1)O2 [(2S)-6-Prenylnaringenin],–,54.9
O=C1C[C@@H](c2ccc(O)c(O)c2)Oc2c1ccc(O[C@@H]1O[C@H](CO)[C@@H](O)[C@H](O)[C@H]1O)c2O [Flavanomarein],–,-5.7
COc1cc(O)c(CC=C(C)C)c2c1C(=O)C[C@@H](c1ccc(O)cc1)O2 [(2S)-Isoxanthohumol],–,48.2
O=C1C[C@@H](c2ccc(O)c(O)c2)Oc2cc(O)cc(O)c21 [Eriodictyol],–,0.2
CC(C)=CCc1cc([C@@H]2CC(=O)c3ccc(O)c(CC=C(C)C)c3O2)ccc1O [Glabrol],–,55.6
O=C1C[C@@H](c2ccc(O)cc2)Oc2cc(O)ccc21 [Liquiritigenin],–,0.2
